Data: PubChem BioAssay (Tox21)
Results filed as inconclusive are left out. Active and inactive are the calls of the source. Calls come from the whole dose curve.

How the values were obtained:
[1] = target: Acetylcholinesterase (Homo sapiens) (UniProt P22303); assay: Acetylcholinesterase (AChE) small molecule antagonists: colormetric cell-based qHTS assay (AID 1347395); note: nearly all actives have a fitted effect of over 30% in size
Outline: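 Colorimetric readout: DTNB quantifies thiocholine from acetylthiocholine hydrolysed by endogenous AChE of SH-SY5Y cells (2,000/well, plated overnight). Compound pretreatment 30 min, substrate incubation 90 min, both 37 C.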

[2] = target: Acetylcholinesterase (Homo sapiens) (UniProt P22303); assay: Acetylcholinesterase (AChE) small molecule antagonists: enzyme-based qHTS assay (AID 1347397); settings: Potency: AChE enzyme activity inhibition; outcome: AChE enzyme activity inhibition; note: nearly all actives have a fitted effect of over 55% in size
Outline: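 rhAChE 50 mU/mL (dispensed) + cpd or DMSO, 30 min RT; add DTNB/acetylthiocholine cocktail, 10 min RT; colorimetric thiocholine readout. qHTS, 1536-well format.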

[3] = target: Acetylcholinesterase (Homo sapiens) (UniProt P22303); assay: Acetylcholinesterase (AChE) small molecule antagonists: fluorescence cell-based qHTS assay (AID 1347398); settings: Potency: AChE activity; outcome: AChE activity; note: nearly all actives have a fitted effect of over 50% in size
Outline: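 Read-out is Thiolite Green fluorescence at Ex/Em = 490/520 nm, formed by reaction with thiocholine released when cellular AChE in SH-SY5Y cells hydrolyzes acetylthiocholine. Compounds were preincubated 30 min at 37 C before substrate.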

[4] = target: Acetylcholinesterase (Homo sapiens) (UniProt P22303); assay: Acetylcholinesterase (AChE) small molecule antagonists: enzyme-based qHTS assay with human liver microsomes (AID 1347399); settings: Potency: qHTS inhibition; outcome: qHTS inhibition; note: nearly all actives have a fitted effect of over 60% in size
Outline: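 Recombinant human AChE (50 mU/mL in the enzyme mix) and human liver microsomes (0.25 mg/mL final) were preincubated with compound and NADPH (0.25 mg/mL final) for 30 min at 37 C. Acetylthiocholine/DTNB was then added; thiocholine was read colorimetrically after 10 min at room temperature.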

Measured: Potency

Chain of Acetylcholinesterase (Homo sapiens) (P22303 whole entry, looked up): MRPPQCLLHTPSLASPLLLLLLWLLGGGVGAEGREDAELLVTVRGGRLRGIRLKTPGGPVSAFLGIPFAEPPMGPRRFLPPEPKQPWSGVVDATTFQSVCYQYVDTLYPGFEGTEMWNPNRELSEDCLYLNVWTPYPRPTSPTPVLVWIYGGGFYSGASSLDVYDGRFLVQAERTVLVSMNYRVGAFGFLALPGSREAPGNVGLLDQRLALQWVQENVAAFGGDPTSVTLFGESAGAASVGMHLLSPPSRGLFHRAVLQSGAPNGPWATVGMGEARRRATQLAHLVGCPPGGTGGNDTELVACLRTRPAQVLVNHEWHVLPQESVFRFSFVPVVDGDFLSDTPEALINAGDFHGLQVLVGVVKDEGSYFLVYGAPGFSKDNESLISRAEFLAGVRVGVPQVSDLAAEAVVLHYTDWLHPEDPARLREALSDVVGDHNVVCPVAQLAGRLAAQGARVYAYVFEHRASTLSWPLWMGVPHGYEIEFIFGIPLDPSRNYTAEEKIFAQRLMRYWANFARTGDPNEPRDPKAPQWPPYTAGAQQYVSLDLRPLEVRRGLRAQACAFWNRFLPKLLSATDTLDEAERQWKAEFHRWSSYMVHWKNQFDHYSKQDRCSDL

CC1C2CC(CC2C2CCCC(O)C2)C1(C)C (stereo not drawn)
inactive: all assays above

CC1=CC(=O)CC(C)(C)C1=O
inactive: all assays above

CCCCCCCCC1CCC(=O)O1 (stereo not drawn)
inactive: all assays above

CCC(C)C1CCCCC1=O (stereo not drawn)
inactive: all assays above

CCOC(=O)CS
inactive: all assays above

N[C@H](C(=O)O)[C@@H](O)c1ccc(O)c(O)c1
inactive: all assays above

CCOCN(C(=O)CS(=O)(=O)O)c1c(C)cccc1CC
inactive: all assays above

O=C(Nc1ccccc1)c1ccccc1O
inactive: all assays above

CC(=O)OC(C)(C)Cc1ccccc1
inactive: all assays above

CCNC(=O)NCc1cccc(Cl)c1
inactive: all assays above

CC1(C)CCC[C@]2(C)[C@H]3CCO[C@]3(C)CC[C@@H]12
inactive: all assays above

C=CC(=C)CCCC(C)(C)OC(C)=O
inactive: all assays above

COC(=O)C1=C(C)NC(COC(N)=O)=C(C(=O)OC(C)C)C1c1cccc(Cl)c1Cl (stereo not drawn)
inactive: all assays above

O=S(=O)(O)c1ccc(Nc2nc(Nc3ccc(/C=C/c4ccc(Nc5nc(Nc6ccc(S(=O)(=O)O)cc6)nc(N(CCO)CCO)n5)cc4S(=O)(=O)O)c(S(=O)(=O)O)c3)nc(N(CCO)CCO)n2)cc1
inactive: all assays above

CCCN(CCC)CCc1cccc2c1CC(=O)N2
inactive: all assays above

CC(=O)OCC(=O)Nc1cc(C#N)cc(NC(=O)COC(C)=O)c1Cl
inactive: all assays above

COc1ccc(S(=O)(=O)N2c3ccc(Cl)cc3[C@@](O)(c3ccccc3Cl)[C@H]2C(=O)N2CCC[C@@H]2C(N)=O)cc1OC
inactive: all assays above

COc1ccc(OC(=O)N(CC(=O)O)Cc2ccc(OCCc3nc(-c4ccccc4)oc3C)cc2)cc1
inactive: all assays above

C1COC1
inactive: all assays above

CC(CC1c2ccccc2CCc2ccccc21)CN(C)C (stereo not drawn)
inactive: all assays above

C=CCCCCCCCCC(=O)OCCCC
inactive: all assays above

CC(C)(C)N(CCO)CCO
inactive: all assays above

CC(=O)OCC(=O)[C@@]1(O)[C@H](OC(C)=O)C[C@H]2[C@@H]3CCC4=CC(=O)C=C[C@]4(C)[C@@]3(F)[C@@H](O)C[C@@]21C
inactive: all assays above

CC(C)CCCC(C)CCO (stereo not drawn)
inactive: all assays above

NS(=O)(=O)Cc1noc2ccccc12
inactive: all assays above

CCCCCCCCCC(=O)N(C)C
inactive: all assays above

Cc1ccc(Cl)cc1Cl
inactive: all assays above

CC(=O)c1c(C)cc(C(C)(C)C)cc1C
inactive: all assays above

COCCOCCOCCOCCOC
inactive: all assays above

O=C(C(Cl)Cl)N1CCOC12CCCCC2
inactive: all assays above

CCO
inactive: all assays above

Cc1ccnc(N)c1
inactive: all assays above

CCCCCCCCCCCCCc1ccccc1
inactive: all assays above

C[Si]1(C)O[Si](C)(C)O[Si](C)(C)O1
inactive: all assays above

Cc1nc(C)c(C)nc1C
inactive: all assays above

Cc1ccco1
inactive: all assays above

CCOc1ccc(N)c([N+](=O)[O-])c1
inactive: all assays above
